Measured values taken from PubChem BioAssay AID1347075 (National Center for Advancing Translational Sciences (NCATS), 2019).
About 5,500 (1.4%) of roughly 400,000 compounds were called active. Inconclusive results (about 9%) are left out. Only a selection was taken, and actives are over-represented in it overall. A number with no mark means an inactive call. The call rests on the fitted dose curve; in most records, active means well fitted cell-killing curve with a large enough effect; inconclusive means small, poorly fitted or top-dose-only effect, or effect the other way; inactive means flat fitted curve, though single readings scatter.

Assay: qHTS assay for MDR1-selective chemotherapeutics: Primary screen using the parental adenocarcinoma cell KB-3-1; further: nearly all actives have a fitted effect of over 60% in size
Settings: KB-3-1 viability, CellTiter-Glo ATP luminescence, 72 h; series mostly up to 46.1 µM; activity change, negative = cytotoxic: at the top concentration
Description: A prime difficulty in effectively treating cancer is the development of cellular resistance to multiple structurally unrelated anticancer drugs, a phenomenon known as multidrug resistance (MDR). […] Numerous strategies to overcome P-gp-mediated MDR have been explored, including the design of drugs that evade recognition and efflux, and development of inhibitors to block efflux and restore drug accumulation. […] An alternative approach is to exploit resistance by identifying drugs that target MDR cells over the non-resistant parental cells from which they were selected. […] The development of MDR1-selective agents represents a new strategy for resolving multidrug resistance, as it remains a long-standing clinical challenge for cancer chemotherapy.
Our goal is to identify compounds that selectively kill P-gp-expressing MDR cells. We will identify MDR1-selective compounds by comparing toxicity of compounds in the screening library against parental, drug-naive (KB-3-1) adenocarcinoma cells as well as their drug-selected MDR sub-line (KB-V1). The differential toxicity of compounds against these two cell lines will be used to identify MDR1-selective compounds, whose cytotoxicity is potentiated, rather than diminished, by P-gp expression. This assay will be utilized to conduct a quantitative high-throughput screen (qHTS) in collaboration with the NIH Chemical Genomics Center to identify selective agents, and probe hits arising from the screen will be validated using secondary assays and characterized through a well-established follow-up research program. This screen was run against the entire NCGC library collection of about 400,000 compounds.
NIH Molecular Libraries Probe Production Network [MLPCN]
NIH Chemical Genomics Center [NCGC]
PI: Michael Gottesman PhD, National Cancer Institute, NIH
Briefly, 5 microL of media containing either KB-3-1 cells (columns 1-2, 4-48) are dispensed into Greiner white, treated solid-bottom 1536-well assay plates (media-only control is added to column 3). Compounds are then transferred via Kalypsys pin tool equipped with 1536-pin array (10 nL slotted pins, V&P Scientific, San Diego, CA). Following addition of compound, the plates are incubated at 37 degrees C for 72 hours. CellTiter-Glo (2.5 µL/well) is then added, and the plates are read in a ViewLux reader (Perkin-Elmer, clear luminescence filter, 1 second exposure, 1x binning) following a 10 minute incubation. All cells are dispensed in DMEM phenol-red free media containing 10% FBS.
Library plates were screened starting from the lowest and proceeding to the highest concentration. Vehicle-only plates, with DMSO being pin-transferred to columns 5-48, will be inserted uniformly at the beginning and the end of each library in order to monitor and record any shifts in the background, which can be affected by reagent dispensers or loss in enzyme activity over time. Screening data will be corrected, normalized, and concentration-effect relationships will be derived by using publicly-available NCGC, NCATS curve fitting algorithms (http://ncgc.nih.gov/pub/openhts).
On the % scale 0 is the no-effect control and ±100 the full control effect; potency means the concentration at half of the fitted maximal effect.

With COC1C(O)C(C)OC(OC2CCC3(C=O)C(CCC4C3CCC3(C)C(C5=CC(=O)OC5)CCC43O)C2)C1O (stereo not given) the Potency was 0.0058 µM (active).
In the case of CCCCCCCCCCCCn1ccc(=N)cc1, the Potency is reported as 1.3 µM (active).
For CCOC(=O)[C@]12Cc3cc(OC)ccc3[C@H]1N(C(C)C)C(=O)c1ccccc12, the Potency was 6.51 µM (active).
In the case of CCOC(=O)[C@]12Cc3ccccc3[C@H]1N(C1CCCCC1)C(=O)c1cc(OC)ccc12, the Potency is reported as 4.61 µM (active).
In the case of C[C@]12CC[C@H](O)C[C@H]1CC[C@@H]1C2CC[C@]2(C)[C@@H](C3=CC(=O)OC3)[C@@H](O)C[C@]12O (stereo not given in full), the Potency is reported as 2.31 µM (active).
With CCCCCCN=C(CC)c1c(O)n(CCCC)c(=O)[nH]c1=O the Potency was 18.4 µM (active).
In the case of COc1cc(Cn2c(N)c(C(=O)NCc3ccco3)c3nc4ccccc4nc32)cc(OC)c1OC, the Potency is reported as 23.1 µM (active).
With CCC(C)(O)C(=O)OC1C(=O)OC2CC3C(C)=CC(=O)C(O)C3(C)C3C4(O)OCC23C1C(C)C4O (stereo not given) the Potency was 0.291 µM (active).

Compared with S=C(NCCc1ccccc1)N1Cc2cc(N3CCOCC3)ccc2-n2nncc2C1, CCOC(=O)CNC(=O)N1Cc2cc(N3CCCCC3)ccc2-n2nncc2C1 is lower in “activity change, negative = cytotoxic” value: 0.0564% for the first, -0.0736% for the second.

First: O=C1NCN(c2ccccc2)C12CCN(C(c1cccs1)c1nnnn1C1CCCCC1)CC2 (stereo not given)
Second: COc1cccc(C(c2nnnn2-c2ccc3c(c2)OCCO3)N2CCC3(CC2)C(=O)NCN3c2ccccc2)c1OC (stereo not given)
The “activity change, negative = cytotoxic” value of the first is higher: 0.0564% for the first, -1.93% for the second.

First: CC(C)CN1Cc2cc(N3CCCCC3)ccc2-n2nncc2C1
Second: O=C(NC1CCCCC1)N1Cc2cc(N3CCCCC3)ccc2-n2nncc2C1
The “activity change, negative = cytotoxic” value of the first is higher: 0.0564% for the first, 0.03% for the second.

Going from O=C(NCC1=C(c2ccc3ccccc3c2)C[C@@H]2CC[C@H]1N2Cc1ccco1)c1cccs1 to CC(=O)NCC1=C(c2ccc3ccccc3c2)C[C@@H]2CC[C@H]1N2Cc1ccco1, the “activity change, negative = cytotoxic” value rises from -17% to 1.55%.

Compared with COc1ccc(NC(=O)N2Cc3ccccc3-n3nncc3C2)cc1, c1ccc(N2Cc3ccccc3-n3nncc3C2)nc1 is lower in “activity change, negative = cytotoxic” value: 6.29% for the first, -7.89% for the second.

Compared with c1cc2c(c(NC3=NCCCS3)c1)CCCC2, O=P(OC1=CCCCC1)(c1ccccc1)c1ccccc1 is higher in “activity change, negative = cytotoxic” value: -15.7% for the first, 0% for the second.

Going from O=c1[nH]c2ccccc2n1C1CCN(C(c2ccnc3ccccc23)c2nnnn2Cc2ccccc2)CC1 (stereo not given) to Cn1cc(/C=C/c2nc3ccccc3c(=O)n2-c2ccccc2)c2ccccc21, the “activity change, negative = cytotoxic” value falls from -2.56% to -7.08%.

Compared with O=C(O)c1cc[c]([Sb](=[O])([OH])[OH])cc1[N+](=O)[O-], O=C(O)/C=C/c1ccc2c(c1)OCO2 is lower in “activity change, negative = cytotoxic” value: 29% for the first, -11.5% for the second.

Going from Cc1ccc(OC(=O)N(C)C[C@@H]2OCc3cnnn3CCCC(=O)N([C@H](C)CO)C[C@@H]2C)cc1 to C[C@H]1CN([C@@H](C)CO)C(=O)CCCn2nncc2CO[C@H]1CN(C)C(=O)Oc1cccc2ccccc12, the “activity change, negative = cytotoxic” value falls from 8.17% to 0%.

Going from COC(=O)CN(CCCl)P1(=O)OCCCN1CCCl (stereo not given) to Cc1ccc(NC(=O)N(Cc2ccc3c(c2)OCO3)C2CCN(Cc3ccccc3)CC2)cc1F, the “activity change, negative = cytotoxic” value falls from 23.9% to -5.54%.

First: C[C@]12CCC3C(CC[C@H]4C[C@@H](O)CC[C@]34C)C1C[C@@H](O)[C@H]2O (stereo not given in full)
Second: C[C@]12CCC3C(CC[C@H]4C[C@@H](O)CC[C@]34C)C1CC[C@@H]2O (stereo not given in full)
The “activity change, negative = cytotoxic” value of the first is lower: -0.788% for the first, 22.6% for the second.

Compared with COc1cc(C(=O)N2Cc3ccc(Br)cc3-n3nncc3C2)cc(OC)c1OC, CCOC(=O)c1c(N)n(Cc2ccccc2)c2nc3ccccc3nc12 is lower in “activity change, negative = cytotoxic” value: 0.0564% for the first, -11.6% for the second.

Compared with CCCCn1c(O)c(C(CC)=NCc2ccco2)c(=O)[nH]c1=O, CCC(=NCCCO)c1c(O)n(-c2ccc(OC)cc2)c(=O)[nH]c1=O is higher in “activity change, negative = cytotoxic” value: -0.31% for the first, 0% for the second.

Going from O=C1C2CCN(CC2)C1(CO)CO to CCn1cc(CN2CCCC(C(=O)c3cccc(C(F)(F)F)c3)C2)cn1 (stereo not given), the “activity change, negative = cytotoxic” value falls from 3.63% to 0.0302%.

Going from ClCCN(CCCl)c1ccc(C=Nc2ccc(/C=C/c3ccnc4ccccc34)cc2)cc1 to O=c1c2ccccc2[nH]c(=S)n1-c1cccc(Cl)c1, the “activity change, negative = cytotoxic” value falls from -0.0871% to -23.5%.

First: COC(=O)C1=C(c2ccccc2)C[C@@H]2CC[C@H]1N2C(=O)NCc1ccco1
Second: Cc1nnc(NC(=O)c2cccn(Cc3cccc(F)c3)c2=O)s1
The “activity change, negative = cytotoxic” value of the first is lower: -2.82% for the first, 0.206% for the second.
